High-throughput results: PubChem BioAssay, National Center for Advancing Translational Sciences (NCATS)
Hits are enriched below; roughly 7.1% of the tested compounds scored in any of these assays.
PINK1 modulator: modulators of PINK1 expression. PINK1 immunofluorescence, high-content cytometry, 24 h. Potency, µM (doses to about 76.6 µM), inactives show at the highest dose activation (PINK1 increase), most hits filed as activators. hit rate 0.2% among 410,000; active = well fitted activation curve with a large enough effect; inconclusive = small, poorly fitted or top-dose-only effect; cell line not stated here; note: potency is the fitted concentration of half-maximal effect; % of control where 0% means no effect; nearly all actives have a fitted effect of over 65% in size
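Readout is PINK1 immunofluorescence, quantified alongside mitochondrial, cell and nuclear markers by laser-scanning microplate cytometry. Cells from a stable line were exposed to compound titrations (5 concentrations) for 24 hours, with CCCP controls.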
S2 tox: cell viability loss in ATXN counter-screen; S2 cells (HEK-293 line with an ATXN2-luciferase reporter) viability, CellTiter-Fluor protease fluorescence, 24 h; Potency, µM (highest dose often 56.7 µM), usual class: cytotoxic; hit rate 0.49% among 400,000; AID 651635; note: potency is the fitted concentration of half-maximal effect; nearly all actives have a fitted effect of over 40% in size
ATXN2 expr inh: ATXN2 expression inhibition | HEK-293 ATXN2-luciferase reporter, luminescence, 24 h | Potency, µM (series often up to 57 µM), inactives show top-dose activity change, negative = inhibition, usual class: inhibitors | hit rate 0.72% among 360,000; note: potency is the fitted concentration of half-maximal effect; % is set by controls: 0 for no effect and ±100 for the full control effect; nearly all actives have a fitted effect of over 55% in size
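ATXN2-luciferase reporter cells (luciferase flanked by upstream and downstream ATXN2 gene portions) were treated 24 h at 37 °C with compounds at up to 57 uM. SteadyGlo luminescence gave expression; GF-AFC fluorescence gave viability.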
SW480 rereplic: DNA re-replication induction in SW480 cells | hit rate 1.8% among 340,000 | Potency, µM (top dose mostly 46.1 µM), inactives show at the top dose re-replication activation, actives largely listed as activators | SW480 DNA re-replication, Hoechst DNA content imaging, 48 h; note: potency is the fitted concentration of half-maximal effect; % of control where 0% means no effect; nearly all actives have a fitted effect of over 55% in size
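DNA re-replication was detected as more nuclei of elevated Hoechst intensity after 48 hr exposure to compound (23 nL pinned per well of 250 cells).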
IL1B secr inh: blocks inflammasome-driven IL-1 beta release | THP-1 LPS/ATP IL-1B secretion, AlphaLISA, 16 h; active compounds read low | activity change, % at 57.5 µM | hit rate 4.7% among 360,000 | AID 743279; in the data active = activity change below about -50%; inconclusive = mostly about -30% to -49%; note: % is set by controls: 0 for no effect and ±100 for the full control effect
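Secreted IL-1B measured by AlphaLISA bead assay after 16 h compound exposure of THP-1 cells; compounds (final up to 57.5 uM) added 1 h before LPS (250 ng/mL) and ATP (1.25 mM) stimulation; lower signal means less secretion.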
MCF10A rereplic: inducers of DNA re-replication in MCF 10A breast cells | hit rate 2.9% among 350,000 | MCF 10A DNA re-replication, Hoechst nuclear intensity, 48 h | AID 624296 | Potency, µM (doses to about 46.1 µM), inactives show at the top dose activity, positive = re-replication, actives largely listed as activators; note: potency is the fitted concentration of half-maximal effect; % of control where 0% means no effect; nearly all actives have a fitted effect of over 50% in size
Active calls of the source: *; i = inactive; ? = inconclusive; . = no result shown; [ ] = remark or other dose. Unless noted, calls come from the whole dose curve; as a rule, active = well fitted curve in the direction sought with a large enough effect; inconclusive = small, poorly fitted or top-dose-only effect, or another doubt; inactive = no such curve, though single readings can be large; an effect the other way counts as inactive or inconclusive.

SMILES	PINK1 modulator	S2 tox	ATXN2 expr inh	SW480 rereplic	IL1B secr inh	MCF10A rereplic
CC(C)Cn1c(N)c(C(=O)NCC2CCCO2)c2nc3ccccc3nc21 (configuration not stated)	-2.6%	.	-14.4%	?	-79.9*	2.06µM*
Cc1ccc(-c2nn(-c3cccc(F)c3)cc2CN(Cc2nccn2C)C(C)C)o1	2.6%	?	-14.2%	-101.4%	-96.5*	58.6%
COCCCNC(=O)C(C#N)c1nc2ccccc2nc1N1CCN(Cc2ccccc2)CC1 (configuration not stated)	-1.4%	i	-14.7%	5.1%	-57.7*	?
CCc1cccc(C)c1NC(=O)C(CC)n1ncn2c(cc3cc(C)ccc32)c1=O (configuration not stated)	0.8%	?	-2.3%	.	.	.
S=c1[nH]nc(-c2ccccc2)n1/N=C/c1ccc(-c2ccccc2Cl)o1	-1.2%	?	1.7%	0.5%	-6.8	8.2µM*
CN(C)c1ccc(C(=O)NCCCCCCC(=O)NO)cc1	.	.	171.1%	.	.	.
N#Cc1c2c(c(-c3ccccc3Cl)[nH]c1=S)CCCC2	0.3%	i	-10.9%	-10.7%	34.4	9.9%
CCOc1ccc(S(=O)(=O)c2cn(C)c3ccccc3c2=O)cc1	-0.8%	i	-4.6%	.	.	.
O=C(N/N=C/C(Cl)=C/c1ccccc1)c1ccccc1F	3.3%	i	8.2%	14.8%	-69.5*	?
Cc1cccc(Nc2nnc(SCC(=O)NC3CCCc4ccccc43)s2)c1 (configuration not stated)	2.4%	i	-9.9%	-4.4%	-54.9*	?
COc1cc(CNCc2ccccc2)c(Br)cc1OC1CCCC1	9.6%	i	-7.7%[11.3 µM]	6.0%	-54.9*	?
c1ccc(-c2nnc(CN3CCN(c4ccccc4)CC3)o2)cc1	0.3%	?	-5.2%	-11.1%	18.7	0.5%
COC(=O)c1c(NC(=O)CN2CCN(Cc3ccc4c(c3)OCO4)CC2)sc(C)c1C	.	.	.	?	-75.9*	?
NC1=NC(=O)/C(=C/c2ccc(Br)cc2)S1	-0.2%	.	.	-9.3%	9.9	-1.6%
CCOc1ccc(C(=O)Nc2ccc(N3CCN(C)CC3)cc2)cc1Br	?	i	0.5%	?	-51.6*	?
Cc1cc(Br)cc2c(C(=O)NCC3CCCO3)cc(-c3cccs3)nc12 (configuration not stated)	21.1%	?	7.9%	?	5.8	14.6µM*
CCOC(=O)c1ccc(N2CCN(c3cc(C)ccc3C)CC2)c(NC(=O)Nc2ccc(Cl)cc2)c1	3.0%	.	.	.	.	.
COc1ccc(NC(=O)CSc2c3c(nc4ccc(Cl)cc24)CCCC3)cc1Cl	2.0%	.	.	.	.	.
O=C1c2cccc3cccc(c23)C(=O)N1c1ccccn1	-1.4%	i	.	5.7%	-6.8	-0.1%
O=C(Nc1cccc2cccnc12)c1ccc(Br)cc1	0.1%	.	.	.	.	.
Cc1ccc(OCc2cc(=O)n3c4c(sc3n2)CCCC4)cc1C	9.6%	i	2.7%	.	.	.
Cc1ccc2c(c1)N(C(=O)N1CCC(C(=O)NCCC3=CCCCC3)CC1)CC(C)O2 (configuration not stated)	1.1%	.	.	.	.	.
CC1CC(C)CN(CCOc2ccc(Cl)cc2Cl)C1 (configuration not stated)	1.7%	i	-31.2%	-2.9%	-67.9*	17.3%
N=c1c2c(-c3ccccc3)c(-c3ccccc3)n(Cc3ccco3)c2ncn1CCO	-0.8%	14.1µM*	?	-4.7%[9.22 µM]	?	10.3µM*
COCCNc1nc2sc3c(c2c(=O)n1Cc1ccco1)CCCCC3	5.5%	i	20.7%	-9.5%	11.5	8.2µM*
N=c1cc(C2(O)CCCCC2)n2c(nc3ccccc32)s1	8.8%[38.3 µM]	i	-13.1%	?	?	18.4µM*
O=S(=O)(c1ccccc1)N1CCN(c2nnc(-c3ccccc3)c3ccccc23)CC1	-0.4%	i	0.0%	4.2%	2.6	-4.1%
O=C(Nc1cccnc1)Nc1cc(Cl)cc(Cl)c1	?	i	-18.2%	-2.4%	-100.9*	?
Cc1cc(C)nc(Nc2nc3ccccc3s2)n1	-0.6%	i	47.9%	-12.2%	81.0	-0.4%
